From PubChem BioAssay
Rows were chosen to be rich in hits. Some 11% of all compounds tested hit in one or more screens of this group.
USP17 block = inhibitors of human USP17 deubiquitinase; AID 1645855; 47,000 tested, 6.5% active; A8MUK1; purified USP17, Ub-rhodamine cleavage fluorescence, 3 h; inhibition, % at 50 µM
OTUD3 block = blocks human OTUD3 ubiquitin-rhodamine cleavage; purified OTUD3, Ub-rhodamine fluorescence, 2 h; 47,000 tested, 0.7% active; inhibition, % at 25 µM; Q5T2D3
USP30 inh = inhibitors of human USP30 deubiquitinase; inhibition, % at 25 µM; purified USP30, Ub-rhodamine cleavage fluorescence; 47,000 tested, 5.3% active
USP28 block = inhibitors of human USP28 deubiquitinase; 47,000 tested, 3% active; inhibition, % at 25 µM; Q96RU2; purified USP28, Ub-rhodamine cleavage fluorescence, 30 min
Numbers stand for hits; n = inactive; x = no result shown. Cut-off read from the data, not from the text of the source: active = inhibition above about 30%; inactive = the rest.

SMILES | USP17 block | OTUD3 block | USP30 inh | USP28 block
O=C(CCCc1c[nH]c2ccccc12)N1CCN(S(=O)(=O)c2ccc(Br)cc2)CC1 | n | n | n | n
O=C(NCCc1ccccc1)c1cn2cc(Cl)ccc2n1 | n | n | n | n
Cc1cc(C(F)(F)F)c2c(N)c(C(=O)Nc3cccc(C(F)(F)F)c3)sc2n1 | n | n | n | n
COc1cccc(C(=O)Nc2cccc(-c3ccc4nnc(-c5ccncc5)n4n3)c2)c1 | n | n | n | n
CC(C)N1Cc2ccccc2CN2CCN(S(=O)(=O)C3CC3)CC2C1 (centres undefined) | n | n | n | n
Cc1ccc(S(=O)(=O)Nc2ccccc2CCc2nc3ccccc3[nH]2)cc1 | n | n | n | n
COc1ccc2occ(CC(=O)Nc3nnc(SC)s3)c2c1 | 32.9 | n | n | n
CC(C)NC(=O)N1CC(=O)N2CC[C@@H](CC(=O)N3CCOCC3)[C@@H](CCCOc3ccccc3C1)C2 | 75 | n | 100 | 72
COc1ccc(-n2nnnc2CN2CCN(S(=O)(=O)c3ccc(Cl)cc3)CC2)cc1 | 40 | n | 47 | n
Cc1ccc(S(=O)(=O)N2CCc3nc(N4CCOCC4)[nH]c(=O)c3CC2)cc1Cl | n | n | n | n
O=C(Nc1ccc2c(c1)OCO2)C1CCN(Cc2nc3ccccc3s2)CC1 | n | n | n | 70
O=C(CSc1ccc(-c2ccccc2)nn1)Nc1ccc(F)c([N+](=O)[O-])c1 | n | n | n | n
Cc1cccc(N(C)S(=O)(=O)c2ccc(-c3cc(C(F)(F)F)on3)s2)c1 | n | n | n | n
COc1ccccc1CN(C(=O)c1ccco1)C(C(=O)NC1CCCC1)c1ccc(C(C)C)cc1 (centres undefined) | n | n | 35.1 | n
CC1(C)Cc2c(sc3nc(SCC(=O)Nc4ccccc4)nc(N)c23)CO1 | n | n | n | 31
Cc1cc(C)n(-c2ccc(C(=O)NCc3ccc(F)cc3)cn2)n1 | 48.8 | n | 68.5 | 33.6
Cc1cc(-c2cc3nc4c(c(=O)n3[nH]2)CN(Cc2ccc(C)o2)CC4)no1 | 46 | n | n | n
CCn1c(CN2CCC(O)(c3cccc(C)c3)CC2)nc2ccccc21 | n | n | n | n
Cc1cccc(NC(=O)C2CCN(C(=O)c3cc(-c4ccncc4)n[nH]3)CC2)c1 | n | n | n | n
CC(C)OCCCNc1nnc(-c2nc(C3CC3)no2)c2ccccc12 | n | n | n | n
CC(=O)N1Cc2c(C(=O)Nc3cccc(C)c3)c3cccnc3n2CC1C (centres undefined) | n | n | n | n
c1cncc(CNc2ncnc3c2sc2nc(N4CCOCC4)c4c(c23)CCC4)c1 | 32 | n | n | n
Cc1oc(-c2cc(Cl)cc(Cl)c2)cc1C(=O)Nc1ccc(S(N)(=O)=O)cc1 | n | n | n | n
O=C(NC1CCCCC1)C1CCN(c2cnc(N3CCCCCC3)nc2)CC1 | n | n | n | n
COc1ccccc1NS(=O)(=O)c1ccc(C(=O)NCc2ccc(S(N)(=O)=O)cc2)cc1 | n | n | n | n
SMILES | USP17 block | OTUD3 block | USP30 inh | USP28 block
Cc1ccc(NC(=O)Cn2c(=O)n(CC(=O)NCc3ccco3)c(=O)c3ccccc32)cc1C | 63.1 | 40.9 | 45.1 | 43.9
COC(=O)CCC(c1ncc(C(F)(F)F)cc1Cl)S(=O)(=O)c1ccccc1 (centres undefined) | 44 | n | 58 | n
Cc1ccccc1Cn1c(=O)n(CCCC(=O)N2CCc3ccccc3C2)c(=O)c2ccccc21 | n | n | 47 | n
Cc1cccc(-c2c(NC(=O)c3ccc(Cl)cc3Cl)n(C)c3ccccc3c2=O)c1 | n | n | n | n
O=C(c1cc(Cl)ccc1Cl)N1CCN(c2ccc3nnc(-c4ccco4)n3n2)CC1 | 61 | n | n | n
Cc1csc2ncc(C(=O)N3CCN(c4ccccc4F)CC3)c(=O)n12 | n | 38 | n | n
O=C1CC(c2ccccc2F)c2c(nc(-c3ccccc3)[nH]c2=O)N1 (centres undefined) | n | n | n | n
O=C1Nc2ccccc2C12CCN(S(=O)(=O)c1ccccc1F)C2 (centres undefined) | n | n | n | n
C[C@@H](NC(=O)c1ccc2c(c1)OCO2)c1nc2cc(-c3ccccc3F)ncn2n1 | n | n | n | n
COc1ccccc1CCNC(=O)c1cc(C2CC2)nc2c1cnn2C(C)C | n | n | n | n
O=S(=O)(c1cc(-c2nnc(-c3ccccc3)o2)ccc1F)N1CCOCC1 | n | n | n | n
CCn1cnc2c(-c3ccccc3)cn(CC(=O)Nc3ccc4c(c3)OCO4)c2c1=O | n | n | n | n
CCN1C(=O)COc2ccc(NC(=O)c3ccc(OCc4nonc4C)cc3)cc21 | n | n | n | 70
CC(C)c1nnc(C2(c3ccc4c(c3)OCO4)CCOCC2)o1 | n | n | n | n
O=C(Nc1ccc(Cl)cc1)c1noc2c1CCCC2 | n | n | 35 | n
CC(C)=CCC[C@](C)(O)[C@H]1CC[C@]2(C)[C@@H]1CC[C@@H]1[C@@]3(C)CCC(=O)C(C)(C)[C@@H]3CC[C@]12C | n | n | n | n
Cc1cc(NC(=O)c2nnn(-c3ccccc3Cl)c2C)no1 | n | n | n | 85.8
CCCCOc1cccc(C(=O)Nc2ccc(OCC)c3ncccc23)c1 | 47 | n | n | n
CC(C)Cc1nc2sc3c(SCc4ccc(Cl)cc4)ncnc3c2c2c1COC(C)(C)C2 | n | n | 33 | n
O=C(COc1cc2oc(=O)c3c(c2cc1Cl)CCC3)N1CCCC1 | n | n | n | n
COC(=O)C1CCN(C(=O)CC[C@H]2CNC(=O)[C@@H]3[C@@H](CCN3C3CCCCC3)N2C)CC1 | n | n | n | 31
O=[N+]([O-])c1ccc(NCC2COc3ccccc3O2)c(Cl)c1 (centres undefined) | n | n | n | 72.5
CC(C)n1nccc1NC(=O)CSc1nnc(-c2ccncc2)n1Cc1ccccc1 | n | n | n | n
CCn1c(CSc2nnc(C3CC3)n2Cc2ccccc2)nc2cc(S(=O)(=O)N(C)C)ccc21 | n | n | n | n
COc1ccc(NCc2nc3ccccc3n2Cc2ccccc2)cc1 | 64 | n | n | n
SMILES | USP17 block | OTUD3 block | USP30 inh | USP28 block
CN(C(=O)c1cccs1)c1nc2c(s1)CCc1occc1-2 | 37 | n | n | n
C=C[C@@]1(C)CC[C@@]2(C)[C@@H](CC[C@]3(C)C(C)=C(O)C(=O)C[C@H]23)C1 | 43 | n | 37 | n
Cc1ccc(C2=NCCNC3=C2C(c2ccccc2F)N(c2ccccc2)C3=O)cc1 (centres undefined) | n | n | 36.4 | n
COc1cccc2c1OCC(C(=O)NCc1ccc(F)cc1)=C2 | n | n | n | 50.6
Cc1sc(NC(=O)c2ccc3c(c2)OCO3)nc1-c1ccc2c(c1)CCN2C(=O)c1ccccc1F | n | n | n | n
Cc1ccc(C(=O)Nc2c(C(=O)N3CCN(c4cccc(C)c4)CC3)[nH]c3ccccc23)cc1 | n | n | n | n
CC1CCN(C(=O)C2CCN(S(=O)(=O)Cc3ccccc3F)CC2)CC1 | n | n | n | n
O=C(CSc1nc(-c2ccccc2)c2ccccc2n1)NCCc1ccccc1 | 31 | n | n | n
O=[N+]([O-])c1ccc(N2CCN(c3ncnc4c3[nH]c3ccc(F)cc34)CC2)cc1 | 64.9 | n | n | n
O=c1ccc(-c2cc3ccccc3o2)cn1Cc1ccccc1-c1ccccc1 | 48.3 | 46.5 | n | 62.4
